{"source": "a collection of fitness landscapes (doi:10.1038/s41467-024-54723-y)", "note": "In all, about 18,000 sequences were measured (“TetR repression strength (sort-seq, GFP reporter)”: median about 0.23, highest 2% from about 0.68 on). The full list was thinned out, with the highest values kept by preference."}
{"biological_target": "TetR (class B, Tn10) (UniProt P04483)", "sequence (P04483 whole entry)": "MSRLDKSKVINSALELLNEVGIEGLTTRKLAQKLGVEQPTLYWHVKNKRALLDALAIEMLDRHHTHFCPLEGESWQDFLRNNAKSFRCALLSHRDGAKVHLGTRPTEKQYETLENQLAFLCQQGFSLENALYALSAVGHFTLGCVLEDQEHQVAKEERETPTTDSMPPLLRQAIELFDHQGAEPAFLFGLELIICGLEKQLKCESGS", "assay": "TetR repression strength (sort-seq, GFP reporter) (relative to tetO2 = 1); higher = stronger repression", "details": "E. coli", "summary_of_the_method": "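Repression strength is the top bin index plus one minus the read-weighted mean bin, relative to the unaltered operator's value. A low-copy library in E. coli SIG10-MAX randomized eight operator positions between a constitutive promoter and sfGFP, with TetR expressed constitutively; cells grew 5 h at 37 °C in LB with 50 µg/mL chloramphenicol and 10^6 were FACS-sorted into 13 bins that were each Illumina-sequenced. Three independent transformations were averaged, keeping only members with ≥30 reads in all replicates and CV ≤0.5.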"}
{"sequence": "TCCCTATGAGTAAAAGAGA", "TetR repression strength": 0.24}
{"sequence": "TCCCTAGTAGTGGCTGAGA", "TetR repression strength": 0.905}
{"sequence": "TCCCGATGAGTCAGTGAGA", "TetR repression strength": 0.38}
{"sequence": "TCCCAGACAGTCATCGAGA", "TetR repression strength": 0.368}
{"sequence": "TCCCGAGGAGTACGAGAGA", "TetR repression strength": 0.222}
{"sequence": "TCCCATTCAGTTATAGAGA", "TetR repression strength": 0.596}
{"sequence": "TCCCGGGGAGTGTTAGAGA", "TetR repression strength": 0.247}
{"sequence": "TCCCTCAGAGTGCTGGAGA", "TetR repression strength": 0.475}
{"sequence": "TCCCGGACAGTTGGTGAGA", "TetR repression strength": 0.421}
{"sequence": "TCCCTGCGAGTTCGTGAGA", "TetR repression strength": 0.297}
{"sequence": "TCCCTATCAGTTGAAGAGA", "TetR repression strength": 0.55}
{"sequence": "TCCCGTTGAGTGTATGAGA", "TetR repression strength": 0.181}
{"sequence": "TCCCCTCAAGTTAGGGAGA", "TetR repression strength": 0.304}
{"sequence": "TCCCCCCAAGTTGATGAGA", "TetR repression strength": 0.369}
{"sequence": "TCCCGAGCAGTGCTAGAGA", "TetR repression strength": 0.661}
{"sequence": "TCCCTACCAGTGATTGAGA", "TetR repression strength": 0.511}
{"sequence": "TCCCTGACAGTCGGTGAGA", "TetR repression strength": 0.106}
{"sequence": "TCCCCGTGAGTCGATGAGA", "TetR repression strength": 0.313}
{"sequence": "TCCCTATCAGTGACGGAGA", "TetR repression strength": 0.472}
{"sequence": "TCCCGGAAAGTAGGCGAGA", "TetR repression strength": 0.0444}
{"sequence": "TCCCATCTAGTCCGTGAGA", "TetR repression strength": 0.174}
{"sequence": "TCCCTCAGAGTTCCAGAGA", "TetR repression strength": 0.313}
{"sequence": "TCCCAGTGAGTACCCGAGA", "TetR repression strength": 0.261}
{"sequence": "TCCCAACGAGTTGTGGAGA", "TetR repression strength": 0.189}
{"sequence": "TCCCAGAAAGTCAATGAGA", "TetR repression strength": 0.289}
{"sequence": "TCCCTTAAAGTGTTGGAGA", "TetR repression strength": 0.334}
{"sequence": "TCCCTTCTAGTCTTTGAGA", "TetR repression strength": 0.693}
{"sequence": "TCCCATATAGTTTGGGAGA", "TetR repression strength": 0.175}
{"sequence": "TCCCTTGCAGTCAATGAGA", "TetR repression strength": 0.251}
{"sequence": "TCCCAAAGAGTGGTAGAGA", "TetR repression strength": 0.164}
{"sequence": "TCCCATTCAGTCTTTGAGA", "TetR repression strength": 0.228}
{"sequence": "TCCCATCTAGTATCGGAGA", "TetR repression strength": 0.908}
{"sequence": "TCCCGTCGAGTTAGTGAGA", "TetR repression strength": 0.366}
{"sequence": "TCCCAGGGAGTGTTAGAGA", "TetR repression strength": 0.263}
{"sequence": "TCCCCTTCAGTCCCAGAGA", "TetR repression strength": 1.12}
{"sequence": "TCCCCTAGAGTCGATGAGA", "TetR repression strength": 0.271}
{"sequence": "TCCCACTCAGTGCATGAGA", "TetR repression strength": 0.218}
{"sequence": "TCCCGGATAGTGACCGAGA", "TetR repression strength": 0.131}
{"sequence": "TCCCCTTGAGTGTTTGAGA", "TetR repression strength": 0.302}
{"sequence": "TCCCTAATAGTCCTCGAGA", "TetR repression strength": 0.385}
{"sequence": "TCCCAGCTAGTGAGAGAGA", "TetR repression strength": 0.36}
{"sequence": "TCCCCATTAGTCGCGGAGA", "TetR repression strength": 0.241}
{"sequence": "TCCCTATCAGTACCTGAGA", "TetR repression strength": 0.867}
{"sequence": "TCCCCAAGAGTCGACGAGA", "TetR repression strength": 0.264}
{"sequence": "TCCCTATCAGTGTTAGAGA", "TetR repression strength": 0.974}
{"sequence": "TCCCTTTCAGTTAAGGAGA", "TetR repression strength": 0.196}
{"sequence": "TCCCGGAAAGTCTGGGAGA", "TetR repression strength": 0.153}
{"sequence": "TCCCACGGAGTGGTGGAGA", "TetR repression strength": 0.11}
{"sequence": "TCCCCCCGAGTGCTGGAGA", "TetR repression strength": 0.344}
{"sequence": "TCCCTATCAGTGTCTGAGA", "TetR repression strength": 0.556}
{"sequence": "TCCCTCGCAGTGGATGAGA", "TetR repression strength": 0.323}
{"sequence": "TCCCATTGAGTGCTTGAGA", "TetR repression strength": 0.36}
{"sequence": "TCCCTAGAAGTTTAAGAGA", "TetR repression strength": 0.0122}
{"sequence": "TCCCTATCAGTGTGAGAGA", "TetR repression strength": 0.919}
{"sequence": "TCCCTAGTAGTGCAAGAGA", "TetR repression strength": 0.538}
{"sequence": "TCCCATCAAGTTAATGAGA", "TetR repression strength": 0.0658}
{"sequence": "TCCCTATCAGTGCTAGAGA", "TetR repression strength": 0.841}
{"sequence": "TCCCGTTGAGTGTTGGAGA", "TetR repression strength": 1.1}
{"sequence": "TCCCGCTGAGTTAGAGAGA", "TetR repression strength": 0.0464}
{"sequence": "TCCCATCTAGTGTGTGAGA", "TetR repression strength": 0.253}
{"sequence": "TCCCTATCAGTTATTGAGA", "TetR repression strength": 0.504}
{"sequence": "TCCCTCGGAGTTGGTGAGA", "TetR repression strength": 0.237}
{"sequence": "TCCCGGTAAGTAGCTGAGA", "TetR repression strength": 0.208}
{"sequence": "TCCCTTCTAGTTGCTGAGA", "TetR repression strength": 0.73}
{"sequence": "TCCCGTATAGTCTGTGAGA", "TetR repression strength": 0.0605}
{"sequence": "TCCCCCATAGTGCCAGAGA", "TetR repression strength": 0.453}
{"sequence": "TCCCTTTGAGTAGGTGAGA", "TetR repression strength": 0.168}
{"sequence": "TCCCATAAAGTTCATGAGA", "TetR repression strength": 0.36}
{"sequence": "TCCCTATCAGTAATAGAGA", "TetR repression strength": 0.878}
{"sequence": "TCCCGATGAGTTAATGAGA", "TetR repression strength": 0.196}
{"sequence": "TCCCGTTGAGTTTCTGAGA", "TetR repression strength": 0.744}
{"sequence": "TCCCCATCAGTGATAGAGA", "TetR repression strength": 0.966}
{"sequence": "TCCCATAAAGTGACGGAGA", "TetR repression strength": 0.305}
{"sequence": "TCCCTGCTAGTGAAGGAGA", "TetR repression strength": 0.649}
{"sequence": "TCCCTAGCAGTAGTAGAGA", "TetR repression strength": 0.681}
{"sequence": "TCCCCCTGAGTAGGCGAGA", "TetR repression strength": 0.179}
{"sequence": "TCCCTAACAGTGATAGAGA", "TetR repression strength": 0.816}
{"sequence": "TCCCTGTCAGTACAGGAGA", "TetR repression strength": 0.118}
{"sequence": "TCCCCACGAGTAGTCGAGA", "TetR repression strength": 0}
{"sequence": "TCCCCTGGAGTTGGGGAGA", "TetR repression strength": 1.09}
{"sequence": "TCCCATACAGTCGTAGAGA", "TetR repression strength": 0.0752}
{"sequence": "TCCCCTAGAGTCCTGGAGA", "TetR repression strength": 0.952}
{"sequence": "TCCCGCTTAGTTAGGGAGA", "TetR repression strength": 1.02}
{"sequence": "TCCCGACTAGTAACTGAGA", "TetR repression strength": 0.613}
{"sequence": "TCCCGCGGAGTTAGGGAGA", "TetR repression strength": 0.207}
{"sequence": "TCCCAGTAAGTAGCCGAGA", "TetR repression strength": 0.0168}
{"sequence": "TCCCCATGAGTTAGCGAGA", "TetR repression strength": 0.188}
{"sequence": "TCCCGAGAAGTGCCAGAGA", "TetR repression strength": 0.312}
{"sequence": "TCCCGCATAGTTATTGAGA", "TetR repression strength": 0.197}
{"sequence": "TCCCGCGAAGTTGGTGAGA", "TetR repression strength": 0.202}
{"sequence": "TCCCTATGAGTGACCGAGA", "TetR repression strength": 0.604}
{"sequence": "TCCCCTGCAGTTGGAGAGA", "TetR repression strength": 0.159}
{"sequence": "TCCCGAGGAGTTGGCGAGA", "TetR repression strength": 0.14}
{"sequence": "TCCCTGGCAGTTCATGAGA", "TetR repression strength": 0.199}
{"sequence": "TCCCGCTTAGTCCTCGAGA", "TetR repression strength": 0.44}
{"sequence": "TCCCATGTAGTGTGGGAGA", "TetR repression strength": 0.203}
{"sequence": "TCCCAGTCAGTGATCGAGA", "TetR repression strength": 0.322}
{"sequence": "TCCCTGAAAGTGACGGAGA", "TetR repression strength": 0.506}
{"sequence": "TCCCAGTTAGTGGGTGAGA", "TetR repression strength": 0.172}
{"sequence": "TCCCAATCAGTCATCGAGA", "TetR repression strength": 0.557}
{"sequence": "TCCCTTTAAGTGCGCGAGA", "TetR repression strength": 0.764}
{"sequence": "TCCCTCACAGTCAGTGAGA", "TetR repression strength": 0.302}
{"sequence": "TCCCGCAGAGTGTAAGAGA", "TetR repression strength": 0.753}
{"sequence": "TCCCTCCCAGTGGAAGAGA", "TetR repression strength": 0.491}
{"sequence": "TCCCGATAAGTGGCCGAGA", "TetR repression strength": 0.171}
{"sequence": "TCCCAGGCAGTCCGTGAGA", "TetR repression strength": 0.2}
{"sequence": "TCCCTGTCAGTCGGGGAGA", "TetR repression strength": 0.154}
